FLuc inh = inhibitors of firefly (Photinus pyralis) luciferase; P08659; purified P. pyralis luciferase, luminescence, biochemical; Potency, µM (titrated, usually from 115 µM), usual class: inhibitors; 76,000 tested, 2.5% active; AID 1347043; further: nearly all actives have a fitted effect of over 65% in size
Target sequence (P08659 whole entry, looked up): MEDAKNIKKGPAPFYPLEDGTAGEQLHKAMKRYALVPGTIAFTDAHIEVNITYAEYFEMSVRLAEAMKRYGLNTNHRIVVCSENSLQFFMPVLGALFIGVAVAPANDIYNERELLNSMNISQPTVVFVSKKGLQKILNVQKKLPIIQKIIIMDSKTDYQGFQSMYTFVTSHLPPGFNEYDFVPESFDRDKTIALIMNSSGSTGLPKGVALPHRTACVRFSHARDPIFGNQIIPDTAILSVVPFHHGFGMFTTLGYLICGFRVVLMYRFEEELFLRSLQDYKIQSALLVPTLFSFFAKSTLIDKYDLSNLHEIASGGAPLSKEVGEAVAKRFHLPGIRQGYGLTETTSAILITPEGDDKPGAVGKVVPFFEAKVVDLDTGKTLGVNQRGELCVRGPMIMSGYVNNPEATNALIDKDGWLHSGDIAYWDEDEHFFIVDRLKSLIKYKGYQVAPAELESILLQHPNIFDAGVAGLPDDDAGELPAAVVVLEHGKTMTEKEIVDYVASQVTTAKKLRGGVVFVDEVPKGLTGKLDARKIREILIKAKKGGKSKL
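Biochemical qHTS: compound (6-point titration) added to 10uM D-luciferin plus 10uM ATP in Tris acetate pH 7.5 buffer with Mg, Tween-20 and BSA, then purified enzyme at 10nM; light output imaged.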
HEK293 tox = cytotoxic compounds in HEK 293 cells; Potency, µM (top dose mostly 115 µM), actives largely listed as inhibitors; HEK 293 viability, ATP luminescence (CellTiter-Glo), 48-72 h; 94,000 tested, 6.6% active; further: nearly all actives have a fitted effect of over 60% in size
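Read-out: CellTiter-Glo ATP luminescence. Cells: HEK 293, 250 cells/well. Exposure: 48 or 72 hr, 37 degree Celsius.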
NPR1 antag = human Npr1 receptor antagonism | P16066 | HEK293 hNpr1 GloSensor cGMP, ANP-stimulated luminescence | Potency, µM (highest dose often 46.3 µM), usual class: inhibitors | 76,000 tested, 1.6% active; calls by dose curve; further: nearly all actives have a fitted effect of over 60% in size
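Compound pre-incubated 30 min at room temperature on GloSensor-loaded HEK293 cells stably carrying hNpr1 and the pGS-40F cGMP biosensor. Stimulation uses hNppA at 0.1 nM final; luminescence is taken at baseline and 20 min post-agonist.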
3T3 cytotox = NIH 3T3 cell cytotoxicity; NIH 3T3 viability, CellTiter-Glo ATP luminescence, 48-72 h; 94,000 tested, 4.3% active; Potency, µM (top dose mostly 96.7 µM), actives largely listed as inhibitors; further: nearly all actives have a fitted effect of over 55% in size
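First NIH 3T3 cells are plated at 400 cells/well; next compound is pinned in; then plates incubate 48 or 72 hr at 37 °C; finally CellTiter-Glo is added and luminescence read after 10 min.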
GPT2 inh = inhibitors of human GPT2 alanine aminotransferase; Q8TD30; Recombinant GPT2, coupled pyruvate oxidase/HRP Amplex Red fluorescence; Potency, µM (titrated, usually from 57.7 µM), hits mostly inhibitors; AID 1671188; 100,000 tested, 0.25% active; further: nearly all actives have a fitted effect of over 60% in size
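GPT2 10ng/uL, a-KG 250uM, L-Ala 2mM, HEPES pH7.5 + 0.0001% Tween; 30 min RT. Then Amplex mix (PO/HRP/ThPP), 30 min RT dark, fluorescence. AOA 50uM used as positive control.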
Numbers stand for hits; n = inactive; u = inconclusive; x = no result shown; ! = repeats disagree. Most compounds without a hit are left out; they make up all but 10% or so of the library. Unless noted, the call rests on the fitted dose curve; in most records, active means well fitted curve in the direction sought with a large enough effect; inconclusive means small, poorly fitted or top-dose-only effect, or another doubt; inactive means no such curve, though single readings can be large; an effect the other way counts as inactive or inconclusive.

SMILES	FLuc inh	HEK293 tox	NPR1 antag	3T3 cytotox	GPT2 inh
CCOC(=O)C1CCCN(C(=O)C2CCc3nnc(C4CC4)n32)C1 (configuration not stated)	x	u	x	25µM	n
CCCn1ncnc1C(C)NC(=O)C1CCN(C(=O)C2CC2)CC1 (configuration not stated)	n	n	n	n	n
C=CCNC(=O)C[C@@H]1CCN(C(=O)C(C)(C)C)C[C@@H]1CC	n	n	n	n	n
O=C(c1cn[nH]c1-c1ccc(F)cc1)N1CCCC(Cc2noc(-c3ccccc3)n2)C1 (configuration not stated)	u	u	n	u	n
O=C(NCc1cccnc1)c1nc(-c2ccccc2)cc2[nH]ccc12	n	89µM	n	u	n
CN(CC1CCOC1)C(=O)c1cccc(Br)c1 (configuration not stated)	n	n	n	n	n
O=C(CCCc1ccccc1)N1CCCC1c1nc(C2CCOCC2)no1 (configuration not stated)	n	u	n	n	n
O=C(NC1CCCN(Cc2ccc(-c3cncnc3)cc2)C1)c1ccccn1 (configuration not stated)	x	u	x	n	n
CC(=O)Nc1ccc(CN2CCN(c3cc(Cl)ncn3)C(=O)C2)cc1	n	10µM	n	35.5µM	n
Cc1noc(C)c1Cn1cc2c3c(cccc31)[C@H](CC(C)C)N[C@H](C(=O)NCCN(C)C)C2	n	u	n	u	n
CCCCc1ccc(NC(=O)CN2C(=O)NC(c3ccc(Cl)cc3)C3=C2COC3=O)cc1 (configuration not stated)	n	20µM	n	20µM	n
C[C@H]1[C@@H]2[C@@H](O)C([C@H](C)C(=O)N3CCCCC3)CC[C@@]2(C)CC[C@@H]1NC(=O)c1ccccn1 (some centres not stated)	n	n	n	n	u
Cc1noc(C)c1Cc1ccc(C(=O)NCC23CCCC=C2NC(=O)CC3)o1 (configuration not stated)	n	n	n	n	u
C[C@@H]1CN(C(=O)CC2CCN(Cc3ccccc3)CC2)CC[C@]1(C)O	n	n	n	n	n
CC(C)(C)CC(=O)Nc1cnc(-c2ccc(Cl)cc2)nc1	0.28µM	45µM	3.5µM	40µM	n
O=C(c1cccc(F)c1)N1CCC2(CC1)CC(N(Cc1ccc(F)cc1)C1CC1)CCO2 (configuration not stated)	n	u	n	u	n
O=C(c1ccn[nH]1)N1CCCCC1c1nc(CCOCC2CCCC2)no1 (configuration not stated)	n	u	35.5µM	u	n
O=C(c1ccccc1)N1CCC2(CC1)CC(N(Cc1ccc(F)cc1)C1CC1)CCO2 (configuration not stated)	n	45µM	n	u	n
COc1ccccc1C(=O)N1CCN(c2nccc(Nc3ccccc3F)n2)CC1	x	u	x	u	n
O=C(NCc1cccc(C(F)(F)F)c1)c1nc2sccn2c1-c1ccc(C(F)(F)F)cc1	x	40µM	x	u	n
Cc1cccc(NC(=O)Nc2ccc(C)n(CC(=O)Nc3ccc(C)c(C)c3)c2=O)c1	n	28µM	n	32µM	n
Cn1cc(-c2ccc(F)cc2)cc1C(=O)NCCCN1CCCCC1	n	u	n	u	n
Cc1cc(=O)n(CC(=O)Nc2ccc(Br)cc2)c(N2CCC(C)CC2)n1	n	39.8µM	u	u	n
COCc1ccc2c(c1)c(OC(C)(C)C(=O)NCCN1CCOCC1)nn2Cc1ccccc1	n	u	n	u	n
O=C(Cc1cccc(Cl)c1)N1CCc2nc(-c3ccc(Cl)cc3)nc(-c3ccccc3)c2C1	n	u	n	n	n
SMILES	FLuc inh	HEK293 tox	NPR1 antag	3T3 cytotox	GPT2 inh
C[S+](=O)([O-])CCn1ncc2cc(OCc3cccc(-c4cccc(F)c4)c3)ccc21	u	u	40µM	u	n
Cc1nc2c(c(-c3ccc(O)cc3)n1)CN(C(=O)c1ccccc1C)CC2	n	n	n	n	n
O=C(NC1CCCC1)N1CCCC(C(=O)N2CCCC(c3nc4ccncc4[nH]3)C2)C1 (configuration not stated)	x	n	x	n	n
COc1ccc(OC)c(C(O)Cn2ccn3nc(-c4cccs4)cc3c2=O)c1 (configuration not stated)	n	35.5µM	n	u	n
Fc1ccc(-c2ccc3ncc(Nc4cc(F)cc(N5CCOCC5)c4)n3n2)cc1	u	63µM	u	u	u
CSc1ccc(NC(=O)C2CCN(C(=O)c3nnn4c3COC(c3ccc(C)cc3)C4)CC2)cc1 (configuration not stated)	u	n	n	n	n
CN1c2cc(C(=O)N3CCN(c4cccc(Cl)c4)CC3)ccc2C(=O)N2CCCC21 (configuration not stated)	n	79.4µM	n	n	n
CCC(=O)N1CCc2c(C(=O)Nc3cc(OC)cc(OC)c3)cccc21	n	n	n	n	n
Cc1noc(C)c1-c1cc2c(cc(C)n2C)c(N2CCN(Cc3ccccc3)CC2)n1	n	u	n	45µM	n
O=c1cc(-c2ccccn2)oc2c(-c3cn[nH]c3)nccc12	n	u	n	11µM	n
c1cc(OC2CCCCC2)ncc1-c1noc([C@@H]2CCCN2C2CCOCC2)n1	u	u	n	n	n
COc1ccccc1NC(=O)Cn1c(=O)n(-c2ccc(F)cc2)c(=O)c2c1cc(C)n2C	n	44.7µM	n	31.6µM	n
Cc1ccc2nc(C3CCN(Cc4ccc(-c5cccs5)cc4)CC3)[nH]c(=O)c2c1	n	35µM!	n	u	n
Cc1cc(CN(C)c2cc(C3CC(N)C3)nc(N)n2)no1 (configuration not stated)	n	n	n	n	n
CCN1c2cc(C(=O)Nc3ccc(-n4ccnc4)cc3)ccc2C(=O)N2CCCCCC21 (configuration not stated)	n	u	n	11µM	n
O=C(NCc1ccccc1F)c1ccc2c(c1)CN(Cc1cccc(F)c1)CCO2	n	u	n	u	n
COC(=O)CNC(=O)c1ccc2nccn2c1	x	n	x	n	n
COc1cccc(-c2cc(C(=O)NCc3cccc(Cl)c3)c3cnn(C)c3n2)c1	x	u	x	22.4µM	x
Cn1cc(-c2cccc(C(F)(F)F)c2)c2nc(CNc3ccccc3)cn2c1=O	n	50µM	n	25µM	u
CC1(c2ccccc2)N(Cc2cccnc2)C(=O)OC12CCN(C(=O)C1CCC1)CC2 (configuration not stated)	n	n	n	18µM	n
Cc1nc(-c2cccc(Cl)c2)n(CC(=O)Nc2ccc3c(c2)OCO3)c(=O)c1CCO	n	40µM	n	u	n
COc1ccccc1CN1Cc2cc(NC(=O)c3ccc([N+](=O)[O-])cc3)ccc2OC(C)C1=O (configuration not stated)	n	u	n	u	n
COc1ccc(-c2cc3c(=O)n(CCNC(=O)c4ccc(C)c(F)c4)ccn3n2)cc1	n	n	n	n	n
CCc1nc2c(c(-c3ccc(OC)cc3)n1)CCN(C(=O)c1ccccc1OC)CC2	x	n	x	u	n
Cc1ccc(NC(=O)Cn2c(-c3ccc(Cl)cc3)nc(C)c(CCO)c2=O)cc1	n	32µM	n	u	n
Cc1cc(C)cc(-c2ccc(CN3CCCC(NC(=O)c4ccccn4)C3)cc2)c1 (configuration not stated)	x	u	x	14µM	n
CN1CCN(C(=O)c2cc(COc3ccc(F)cc3F)on2)CC1c1ccccc1 (configuration not stated)	n	20µM	n	u	n
COc1ccc(-c2ccc(C(=O)NCc3ccccc3F)cc2)nn1	x	112µM	x	u	x
O=C(O)c1ccc(-c2cccc(C(F)(F)F)c2)cc1	x	n	x	n	n

High-throughput results: PubChem BioAssay, National Center for Advancing Translational Sciences (NCATS)
